Reference: PubChem BioAssay (Tox21)
Results filed as inconclusive are left out. Calls of active or inactive are those of the source. Unless noted, calls come from the whole dose curve; as a rule, active = well fitted curve in the direction sought with a large enough effect in the repeat runs; inconclusive = weak or mixed curves; inactive = no such curve, though single readings can be large; an effect the other way counts as inactive or inconclusive.

Columns and labels:
[1] = qHTS assay to identify small molecule agonists of the peroxisome proliferator-activated receptor delta (PPARd) signaling pathway - cell viability counter screen (AID 743211); note: nearly all actives have a fitted effect of over 55% in size; note: potency is the fitted concentration of half-maximal effect
Procedure, shortened: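 Following 5 h plating at 37 C and 5% CO2, PPARd UAS-bla HEK293H cells took up test compounds for 17 h. Viability was quantified by luminescence 30 min after CellTiter-Glo addition at room temperature.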

[2] = qHTS assay to identify small molecule antagonists of the peroxisome proliferator-activated receptor delta (PPARd) signaling pathway - cell viability counter screen (AID 743213); note: nearly all actives have a fitted effect of over 50% in size
Procedure, shortened: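 Cytotoxicity counter screen: CellTiter-Glo luminescence read 30 min after addition, in the same wells as the reporter assay. There, PPARd UAS-bla HEK293H cells (3000/well) were treated 17 h at 37 C with compound and 300 nM L165041.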

[3] = qHTS assay to identify small molecule agonists of the farnesoid-X-receptor (FXR) signaling pathway - cell viability counter screen (AID 743218); note: nearly all actives have a fitted effect of over 45% in size; note: potency is the fitted concentration of half-maximal effect
Procedure, shortened: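 In GeneBLAzer FXR-UAS-bla HEK 293T cells, compounds act for 16 h at 37 C. Cell viability is then scored in the reporter wells by CellTiter-Glo, 30 min at RT, luminescence.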

[4] = qHTS assay to identify small molecule antagonists of the farnesoid-X-receptor (FXR) signaling pathway - cell viability counter screen (AID 743221; active = well fitted cell-killing curve with a large enough effect in the repeat runs, not every such curve was filed as active; note: nearly all actives have a fitted effect of over 50% in size; note: potency is the fitted concentration of half-maximal effect)
Procedure, shortened: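 Compound effects on cell number were measured as CellTiter-Glo luminescence in HEK 293T cells expressing FXR-UAS-bla, after 16 h at 37 C with 50 uM CDCA (final).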

[5] = molecular target: Vitamin D3 receptor (Homo sapiens) (UniProt P11473); experiment: qHTS assay to identify small molecule agonists of the vitamin D receptor (VDR) signaling pathway (AID 743222; calls by dose curve)
Procedure, shortened: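 Agonist activity measured in VDR-bla reporter cells. Exposure 16 h, 37C, 5% CO2; detection by B/G FRET substrate, 2 h RT.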

[6] = molecular target: Vitamin D3 receptor (Homo sapiens) (UniProt P11473); experiment: qHTS assay to identify small molecule antagonists of the vitamin D receptor (VDR) signaling pathway (AID 743223; active = well fitted inhibition curve with a large enough effect in the signal ratio in the repeat runs, not every such curve was filed as active; the % refers to the signal ratio)
Procedure, shortened: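 Beta-lactamase activity in VDR-bla cells is measured by FRET substrate fluorescence (2 h, room temperature) after cells spend 16 h at 37C with test compound and 3 nM final 1alpha,25-dihydroxyvitamin D3.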

[7] = qHTS assay to identify small molecule agonists of the vitamin D receptor (VDR) signaling pathway - cell viability counter screen (AID 743224); note: series mostly up to about 63 µM; nearly all actives have a fitted effect of over 50% in size
Procedure, shortened: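 VDR-bla cell line, quantitative HTS format; 16 h compound incubation (37C, 5% CO2); ATP-based CellTiter-Glo luminescence measured in the reporter assay wells.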

[8] = qHTS assay to identify small molecule antagonists of the vitamin D receptor (VDR) signaling pathway - cell viability counter screen (AID 743225); note: nearly all actives have a fitted effect of over 50% in size; note: potency is the fitted concentration of half-maximal effect
Procedure, shortened: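 In this counter screen, VDR-bla HEK 293T cells receive test compound plus 3 nM final calcitriol for 16 h at 37C. Room-temperature steps of 2 h with the beta-lactamase substrate, then 30 min with CellTiter-Glo, precede the luminescence read.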

[9] = qHTS assay to identify small molecule agonists of the NFkB signaling pathway (AID 1159509; active = well fitted curve in the direction sought with a large enough effect in the signal ratio in the repeat runs, not every such curve was filed as active; the % refers to the signal ratio; note: series mostly up to about 61 µM)
Procedure, shortened: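 NFkB-bla ME-180 cells carry a beta-lactamase reporter under an NF-kB response element. They were plated overnight, then exposed to compounds for 5 h at 37 C. Read-out is LiveBLAzer FRET after 1.5 hr at room temperature (405 nm excitation; 460/530 nm emission).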

[10] = qHTS assay to identify small molecule agonists of the NFkB signaling pathway - cell viability counter screen (AID 1159515; calls by dose curve; note: series mostly up to about 61 µM; nearly all actives have a fitted effect of over 55% in size)
Procedure, shortened: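 Viability in NFkB-bla ME-180 cells was measured by CellTiter-Glo luminescence, 30 min room temperature, in wells already treated 5 hr with compounds and read for reporter FRET.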

[11] = qHTS assay to identify small molecule antagonists of the retinoid-related orphan receptor gamma (ROR-gamma) signaling pathway - cell viability counter screen (AID 1159520); note: nearly all actives have a fitted effect of over 50% in size
Procedure, shortened: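 Tet-on ROR gamma CHO cells (1,000/well) were plated 4 hr, given compounds in DMSO for 2 hr at 37 C, then induced with 1 uM final doxycycline for 16 hr. Viability was read as ATP by CellTiter-Glo luminescence after 30 min.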

[12] = molecular target: Nuclear receptor ROR-gamma (Homo sapiens) (UniProt P51449); experiment: qHTS assay to identify small molecule antagonists of the retinoid-related orphan receptor gamma (ROR-gamma) signaling pathway (AID 1159521; note: nearly all actives have a fitted effect of over 50% in size; note: potency is the fitted concentration of half-maximal effect)
Procedure, shortened: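 Screening format: cell-based luciferase reporter in CHO cells with doxycycline-inducible RORγ. Compound pre-exposure lasts 2 h, doxycycline is 1 uM final, induction runs 16 h at 37 C, and ONE-Glo luminescence is read.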

[13] = qHTS assay to identify small molecule agonists of the AP-1 signaling pathway - cell viability counter screen (AID 1159525; calls by dose curve; note: nearly all actives have a fitted effect of over 55% in size)
Procedure, shortened: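 ME-180 AP-1-bla, 2500 cells/well, Opti-MEM + 0.5% dialyzed FBS; overnight 37 °C; cpd 15-pt titration, 5 h 37 °C; CellTiter-Glo 30 min RT; luminescence read; normalised to TOAB and DMSO controls.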

[14] = qHTS assay to identify small molecule agonists of the AP-1 signaling pathway (AID 1159526; calls by dose curve)
[15] = molecular target: Bile acid receptor (Homo sapiens) (UniProt Q96RI1); experiment: qHTS assay to identify small molecule antagonists of the farnesoid-X-receptor (FXR) signaling pathway (AID 743217; active = well fitted inhibition curve with a large enough effect in the signal ratio in the repeat runs, not every such curve was filed as active; the % refers to the signal ratio)
Procedure, shortened: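 Beta-lactamase reporter under UAS control in HEK 293T cells; compound exposure 16 h at 37 °C in the presence of chenodeoxycholic acid (50 uM final); signal from B/G FRET substrate after 2 h at room temperature.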

[16] = molecular target: Bile acid receptor (Homo sapiens) (UniProt Q96RI1); experiment: qHTS assay to identify small molecule agonists of the farnesoid-X-receptor (FXR) signaling pathway (AID 743220; active = well fitted activation curve with a large enough effect in the signal ratio in the repeat runs, not every such curve was filed as active; the % refers to the signal ratio)
Procedure, shortened: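 Beta-lactamase reporter under UAS control in GeneBLAzer FXR HEK 293T cells (5000/well) measured with LiveBLAzer FRET substrate after 2 h at room temperature. Compound exposure lasted 16 h at 37C.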

[17] = qHTS assay to identify small molecule agonists of the endoplasmic reticulum stress response signaling pathway - cell viability counter screen (AID 1159517; calls by dose curve)
Procedure, shortened: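 CellTiter-Glo was added to wells already read for beta-lactamase FRET, and luminescence was recorded 30 min later. Cells: ESRE-bla HeLa, 1,500 per well, compound exposure 5 hr at 37 C.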

[18] = molecular target: Peroxisome proliferator-activated receptor delta (Homo sapiens) (UniProt Q03181); experiment: qHTS assay to identify small molecule agonists of the peroxisome proliferator-activated receptor delta (PPARd) signaling pathway (AID 743212; calls by dose curve)
Procedure, shortened: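 A PPARd-bla HEK293H line with beta-lactamase under an Upstream Activator Sequence is treated with compounds at 37 C. Substrate loading for 2 h at room temperature precedes the fluorescence measurement.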

[19] = molecular target: Peroxisome proliferator-activated receptor delta (Homo sapiens) (UniProt Q03181); experiment: qHTS assay to identify small molecule antagonists of the peroxisome proliferator-activated receptor delta (PPARd) signaling pathway (AID 743215; active = well fitted inhibition curve with a large enough effect in the signal ratio in the repeat runs, not every such curve was filed as active; the % refers to the signal ratio;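 note: cells stimulated with agonist L165041 at 300 nM final during compound exposure; series mostly up to about 62 µM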)
Procedure, shortened: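 Antagonist-mode beta-lactamase reporter screen: HEK293H cells with UAS-bla under PPARd control, stimulated by 300 nM L165041 (final) alongside test compound for 17 h at 37 C, then FRET fluorescence after 2 h substrate incubation.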

Measured: Potency

Bile acid receptor (Homo sapiens), sequence (Q96RI1 whole entry, looked up): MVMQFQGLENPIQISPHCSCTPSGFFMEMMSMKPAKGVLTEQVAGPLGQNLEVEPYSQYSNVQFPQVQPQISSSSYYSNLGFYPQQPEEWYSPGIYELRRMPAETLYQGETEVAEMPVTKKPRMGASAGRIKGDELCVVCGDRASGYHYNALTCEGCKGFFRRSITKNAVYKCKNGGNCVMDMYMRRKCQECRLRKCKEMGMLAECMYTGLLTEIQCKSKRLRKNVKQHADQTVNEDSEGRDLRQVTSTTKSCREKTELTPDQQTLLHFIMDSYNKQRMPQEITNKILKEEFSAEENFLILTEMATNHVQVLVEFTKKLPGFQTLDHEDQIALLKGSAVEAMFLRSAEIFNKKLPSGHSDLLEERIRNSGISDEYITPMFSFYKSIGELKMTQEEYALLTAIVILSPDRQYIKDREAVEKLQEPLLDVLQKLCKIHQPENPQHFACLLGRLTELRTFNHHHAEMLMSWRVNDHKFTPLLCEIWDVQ
Vitamin D3 receptor (Homo sapiens), sequence (P11473 whole entry, looked up): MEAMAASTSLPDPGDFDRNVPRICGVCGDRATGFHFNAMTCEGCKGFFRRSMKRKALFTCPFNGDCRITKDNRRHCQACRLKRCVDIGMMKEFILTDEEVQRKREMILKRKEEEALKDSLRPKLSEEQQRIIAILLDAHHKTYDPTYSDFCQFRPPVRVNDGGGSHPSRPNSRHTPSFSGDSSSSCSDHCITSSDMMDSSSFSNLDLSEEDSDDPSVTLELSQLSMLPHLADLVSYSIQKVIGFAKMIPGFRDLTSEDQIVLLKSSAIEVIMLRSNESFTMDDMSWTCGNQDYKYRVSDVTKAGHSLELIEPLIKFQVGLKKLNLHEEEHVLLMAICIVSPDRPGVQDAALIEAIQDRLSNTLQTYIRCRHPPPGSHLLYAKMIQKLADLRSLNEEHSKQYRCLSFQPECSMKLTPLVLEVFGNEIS
Peroxisome proliferator-activated receptor delta (Homo sapiens), sequence (Q03181 whole entry, looked up): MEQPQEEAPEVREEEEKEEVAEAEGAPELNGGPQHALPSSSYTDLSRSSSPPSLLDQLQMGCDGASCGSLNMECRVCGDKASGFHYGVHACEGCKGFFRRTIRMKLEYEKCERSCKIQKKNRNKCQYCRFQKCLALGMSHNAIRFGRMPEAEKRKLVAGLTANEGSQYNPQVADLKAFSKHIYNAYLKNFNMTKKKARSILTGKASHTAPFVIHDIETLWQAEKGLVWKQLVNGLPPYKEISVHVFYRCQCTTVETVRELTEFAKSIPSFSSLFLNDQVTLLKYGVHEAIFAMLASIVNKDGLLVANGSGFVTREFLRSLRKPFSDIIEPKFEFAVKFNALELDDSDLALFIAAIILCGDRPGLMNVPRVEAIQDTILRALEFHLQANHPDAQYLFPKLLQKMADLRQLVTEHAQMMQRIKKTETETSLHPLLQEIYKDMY

CC(C)C=O
not listed: [15] | [16] | [17] | [18] | [19]
inactive: all other assays above

O=C1C(=O)c2ccccc2C(O)=C1C1CCC(c2ccc(Cl)cc2)CC1 (configuration not stated)
inactive: [2] | [15] | [16] | [6] | [9] | [10] | [17] | [13]
active: [8] 5.35 µM | [12] 7.5 µM

Clc1cc(Cl)nc(Cl)n1
not listed: [5] | [17]
inactive: all other assays above

CCOc1ccc(Cc2nccc3cc(OCC)c(OCC)cc23)cc1OCC
active: [12] 7.5 µM
not listed: [3] | [6] | [11] | [15] | [16] | [19]
inactive: all other assays above

CC(=O)OCCN(CCOC(C)=O)c1ccc(N=Nc2ccc([N+](=O)[O-])cc2C#N)cc1
not listed: [6] | [11] | [12] | [15] | [16] | [18] | [19]
inactive: all other assays above

CCOC(=O)c1ccc(OCCN2C[C@H](O)[C@@H](O)[C@H](O)[C@H]2CO)cc1
not listed: [15] | [16] | [17]
inactive: all other assays above

CCOc1cccc(-n2cc(C(=O)N3CCN(c4cc(C(=O)O)c5ccccc5c4)CC3)nc2-c2ccc(C)cc2)c1
active: [1] 37.1 µM | [3] 46.7 µM
inactive: [19] | [15] | [4] | [9] | [10] | [17]

CCc1ccccc1
not listed: [5] | [13] | [15] | [16] | [17]
inactive: all other assays above

Nc1ccc(N=Nc2ccccc2)c(N)c1
inactive: [18] | [15] | [3] | [16] | [4] | [8] | [9] | [10] | [12]

OCCN1CCN(CCCN2c3ccccc3Sc3ccc(Cl)cc32)CC1
active: [1] 29.8 µM | [3] 26.6 µM | [4] 26.6 µM | [8] 23.9 µM
inactive: [18] | [16] | [7] | [9] | [10]
